The source of these data is PubChem BioAssay (NCATS).

The subject of one experiment is TAB113. Description: qHTS profiling for inhibitors of Plasmodium falciparum proliferation (AID 504749).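 Also: 0% = DMSO vehicle and full inhibition = artemisinin control; nearly all actives have a fitted effect of over 60% in size.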 The settings on record: P. falciparum in erythrocytes, SYBR Green DNA, 72 h; series mostly up to 28.7 µM. In outline:
(§1)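 Three-day growth assay of blood-stage parasites in erythrocytes (0.3% parasitemia, 2.5% hematocrit) at 37 C, 5% CO2, quantified by SYBR Green DNA staining after overnight detergent lysis.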

Another experiment deals with TAB165. Described as above. To be noted: P. falciparum in erythrocytes, SYBR Green DNA, 72 h; series mostly up to 28.7 µM. In short, it runs like this:
as §1

Another experiment relates to W2. Described as above. The settings on record: P. falciparum in erythrocytes, SYBR Green DNA, 72 h; series mostly up to 28.7 µM. In short, it runs like this:
as §1

The test system of the next experiment is CRL-7250. Briefly: Cytotoxic Profiling of Annotated Libraries Using Quantitative High-Throughput Screening (AID 1296008). Also: nearly all actives have a fitted effect of over 60% in size. Also: potency is read from the fitted curve at half-maximal effect. As to max response: % is scaled to controls: 0 for no effect and ±100 for the full control effect. The settings on record: Five cell lines viability, CellTiter-Glo ATP luminescence, 48-72 h; max response: hits give low values. In short, it runs like this:
(§2)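 Cytotoxicity was measured as CellTiter-Glo ATP luminescence, read after 10 min at room temperature. Compound treatment of the cells lasted 48 or 72 hr at 37 degrees Celsius in a qHTS format.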
(In general: Cellular ATP, detected with luciferase, serves as a proxy for viable cell number.)

The next experiment concerns HEK293. The experiment is described as above. The settings on record: Five cell lines viability, CellTiter-Glo ATP luminescence, 48-72 h; max response: hits give low values. In outline: as §2
Another experiment concerns HaCat. The experiment is described as above. The settings on record: Five cell lines viability, CellTiter-Glo ATP luminescence, 48-72 h; max response: hits give low values. In outline: as §2
In a further experiment the test system is KB-3-1. The experiment is described as above. The settings on record: Five cell lines viability, CellTiter-Glo ATP luminescence, 48-72 h; max response: hits give low values. In short, it runs like this:
as §2

The next experiment concerns NIH3T3. The description is as above. To be noted: Five cell lines viability, CellTiter-Glo ATP luminescence, 48-72 h; max response: hits give low values. In short, it runs like this:
as §2

In the next experiment the test system is MCC-13. Description: qHTS assay to identify novel small-molecules to repurpose for Merkel cell carcinoma treatment (AID 1296009). Also: nearly all actives have a fitted effect of over 60% in size. Also: potency is read from the fitted curve at half-maximal effect. To be noted: MCC and control cell lines, CellTiter-Glo viability, 72 h; series mostly up to 46 µM. In outline: (§3)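 After compound transfer in DMSO, plates were kept 72 hr at 37 degree celsius. Luminescent ATP signal from CellTiter-Glo served as viability measure, normalized against DMSO and no-cell controls.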
Background: qHTS replaces the single test concentration by a dilution series.

For another experiment, the system named is MCC-26. Described as above. To be noted: MCC and control cell lines, CellTiter-Glo viability, 72 h; series mostly up to 46 µM. In short, it runs like this: as §3
In a further experiment the test system is MKL-1. Described as above. To be noted: MCC and control cell lines, CellTiter-Glo viability, 72 h; series mostly up to 46 µM. In short, it runs like this:
as §3

For a further experiment, the system named is MKL-2. Described as above. The settings on record: MCC and control cell lines, CellTiter-Glo viability, 72 h; series mostly up to 46 µM. In outline: as §3
The next experiment relates to UISO. Described as above. To be noted: MCC and control cell lines, CellTiter-Glo viability, 72 h; series mostly up to 46 µM. In outline: as §3
Another experiment deals with WaGa. The experiment is described as above. To be noted: MCC and control cell lines, CellTiter-Glo viability, 72 h; series mostly up to 46 µM. In outline:
as §3

In the next experiment the test system is C33A. Description: Primary qHTS to identify gynecologic anti-cancer compounds using libraries of approved drugs and bioactive compounds (AID 1345084). Also: nearly all actives have a fitted effect of over 55% in size. Also: potency is read from the fitted curve at half-maximal effect. To be noted: Gynecologic cancer cell panel viability, ATPlite luminescence, 48 h; series mostly up to 57.5 µM. In outline: (§4)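 48 h compound exposure at 37 C, 5% CO2; five-point qHTS. ATPlite luminescence readout of cell ATP.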

The test system of a further experiment is CAOV3. The description is as above. The settings on record: Gynecologic cancer cell panel viability, ATPlite luminescence, 48 h; series mostly up to 57.5 µM. In outline: as §4
The next experiment relates to CASKI. The experiment is described as above. To be noted: Gynecologic cancer cell panel viability, ATPlite luminescence, 48 h; series mostly up to 57.5 µM. In outline: as §4
Another experiment has as its system HEK293T. Description: qHTS assay to identify novel small-molecules to repurpose for Merkel cell carcinoma treatment (AID 1296009). Also: nearly all actives have a fitted effect of over 60% in size. Also: potency is read from the fitted curve at half-maximal effect. To be noted: MCC and control cell lines, CellTiter-Glo viability, 72 h; at 44.8 µM (top of the series) unless noted. In outline: as §3

Where “and” joins values, the source holds several entries; their conditions need not be identical. Identical values can stand only once. Records with an inconclusive call do not appear. A number with no mark means an inactive call. Calls of active or inactive are those of the source. Calls follow the shape of the dose curve; as a rule, active = well fitted curve in the direction sought with a large enough effect; inconclusive = small, poorly fitted or top-dose-only effect, or another doubt; inactive = no such curve, though single readings can be large; an effect the other way counts as inactive or inconclusive.

For `COc1cc(OC)cc(OC)c1`, the Potency result with TAB113, in the experiment with TAB165, with W2, in the experiment with MCC-13, in the experiment with MCC-26 and in the experiment on MKL-1 was “inactive” each time. The Potency result in the experiment on MKL-2, in the experiment with UISO, in the experiment on WaGa, in the experiment with C33A, in the experiment with CAOV3 and in the experiment with CASKI was “inactive” throughout. For the same compound, the max response was -8.4% in the experiment with CRL-7250; 0.846% with HEK293; 4.71% in the experiment with HaCat; -2.29% with KB-3-1; -4.81% in the experiment with NIH3T3.
In the case of `Oc1cc(O)c2c(c1)O[C@H](c1ccc(O)c(O)c1)[C@H](O)C2`, the max response with CRL-7250 was -5.79%; in the experiment on HaCat it was 4.8%; in the experiment with KB-3-1 it was -0.959%; with NIH3T3, -0.255%. In addition, the outcome with HEK293 and in the experiment on HEK293T was inactive. Moreover, the Potency entry in the experiment on MCC-13, in the experiment with MCC-26, in the experiment on MKL-1, in the experiment with MKL-2, in the experiment on UISO and in the experiment on WaGa was “inactive” in each case. The Potency entry with C33A, with CAOV3 and in the experiment on CASKI was “inactive” in each case.
In the case of `COCc1c(C(C)C)nc(C(C)C)c(/C=C/[C@@H](O)C[C@@H](O)CC(=O)O)c1-c1ccc(F)cc1`, the Potency entry in the experiment with TAB113, in the experiment on TAB165 and in the experiment with CASKI was “inactive” each time. The Potency is 59.6 nM (active) in the experiment with CRL-7250; 531 nM (active) in the experiment on HEK293; 841 nM (active) in the experiment on HaCat; 1840 nM (active) in the experiment with KB-3-1; 2370 nM (active) with NIH3T3; 1190 nM (active) in the experiment on MCC-13. The Potency with MKL-1 was 750 nM (active); with UISO it was 473 nM (active); with WaGa, 1060 nM (active); with CAOV3, 7080 nM (active).
With `Cc1cc(=O)n(-c2ccccc2)n1C`, the Potency entry in the experiment on TAB113, with TAB165, in the experiment with W2, in the experiment on MCC-13, in the experiment on MCC-26 and in the experiment with MKL-1 was “inactive” throughout. The Potency entry in the experiment with MKL-2, in the experiment with UISO, in the experiment on WaGa, with C33A and with CASKI was “inactive” throughout. The max response in the experiment with CRL-7250 is 2.86%; with HEK293 it was -47.4%; in the experiment with HaCat it was -15.6%; in the experiment on KB-3-1, 3.76%; in the experiment on NIH3T3, -41.4%.
As for `C[C@]12C=CC(=O)C=C1[C@@H](F)C[C@@H]1[C@@H]2[C@@H](O)C[C@@]2(C)[C@H]1CC[C@]2(O)C(=O)CO`, the max response in the experiment with CRL-7250 was 1.95%; in the experiment with HEK293 it was -9.41%; in the experiment with HaCat, -4.4%; with KB-3-1, 8% and -2.32%; in the experiment on NIH3T3 it was -3.51%. For the same compound, the Potency result in the experiment on MCC-13, in the experiment on MCC-26, in the experiment on MKL-1, in the experiment with MKL-2, with UISO and in the experiment with WaGa was “inactive” throughout. In addition, the Potency result in the experiment with C33A, with CAOV3 and with CASKI was “inactive” each time.
On to `CCCC(=O)O[C@]1(C(=O)CO)CC[C@H]2[C@@H]3CCC4=CC(=O)CC[C@]4(C)[C@H]3[C@@H](O)C[C@@]21C`, for which the max response in the experiment with CRL-7250 is -24.4%; in the experiment with HaCat it was -4.75%; in the experiment on KB-3-1, 1.39%; in the experiment on NIH3T3, -4.28%. For the same compound, the result in the experiment on HEK293 and with HEK293T was inactive. For the same compound, the Potency result in the experiment on MCC-13, in the experiment on MCC-26, in the experiment on MKL-1, in the experiment with MKL-2, in the experiment on UISO and in the experiment with WaGa was “inactive” throughout. Further, the Potency result in the experiment with C33A and in the experiment on CASKI was “inactive” each time. Further, in the experiment on CAOV3, the Potency is 3550 nM (active).
For `CC1(C)O[C@@H]2C[C@H]3[C@@H]4C[C@H](F)C5=CC(=O)CC[C@]5(C)[C@H]4[C@@H](O)C[C@]3(C)[C@]2(C(=O)CO)O1`, the max response with CRL-7250 is 2.33%; in the experiment on HaCat, -7.7%; with KB-3-1 it was 28%; in the experiment with NIH3T3 it was 0.0351%. The compound was classed as inactive in the experiment on HEK293 and with HEK293T. The Potency entry in the experiment with MCC-13, in the experiment with MCC-26, with MKL-1, in the experiment on MKL-2, in the experiment with UISO and in the experiment on WaGa was “inactive” throughout. Moreover, the Potency result with C33A and with CASKI was “inactive” each time.
